# Measurements taken from PubChem BioAssay (EPA / NIEHS).
# Records with an inconclusive call do not appear. Activity calls are given as the source filed them. Rule for the calls, unless noted: active = hit-call score of the fitted dose curve at least 0.9, where 1 is the maximum; inconclusive = response in the unintended direction; inactive = score below 0.9.
# Assays:
# [1] = TOX21_p53_BLA_p2_viability: Viability Assessment in the Tox21 HCT-116 p53 Agonism Beta-lactamase Assay, Phase 2 (AID 2283591);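 note: compound exposure lasted 16 h at 37 °C; actives lower the ATP signal meaning cytotoxicity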
# Outline: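 HCT-116 p53-bla cells (4000/well) rested 5 h at 37C, then received compounds in DMSO (217-fold dilution) for 16 h at 37C, 5% CO2. After the CCF4 read, CellTiter-Glo was added; ATP luminescence was read after 30 min at room temperature.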
# [2] = molecular target: Cellular tumor antigen p53 (Homo sapiens) (UniProt P04637); test: TOX21_p53_BLA_p2_ratio: Tox21 HCT-116 p53 Agonism Beta-lactamase Assay, Ratio, Phase 2 (AID 2283592)
# Cellular tumor antigen p53 (Homo sapiens), sequence (P04637 whole entry, looked up): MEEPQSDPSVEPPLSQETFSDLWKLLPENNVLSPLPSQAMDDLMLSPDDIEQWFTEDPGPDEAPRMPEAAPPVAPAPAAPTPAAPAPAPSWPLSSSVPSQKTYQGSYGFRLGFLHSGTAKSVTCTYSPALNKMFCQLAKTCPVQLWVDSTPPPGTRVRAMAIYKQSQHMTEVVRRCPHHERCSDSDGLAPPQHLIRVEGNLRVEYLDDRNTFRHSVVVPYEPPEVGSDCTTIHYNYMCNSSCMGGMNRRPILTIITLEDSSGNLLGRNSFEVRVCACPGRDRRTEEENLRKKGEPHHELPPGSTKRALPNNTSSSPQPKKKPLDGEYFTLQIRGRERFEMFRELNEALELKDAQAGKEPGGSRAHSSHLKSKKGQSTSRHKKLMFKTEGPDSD
# Outline: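 HCT-116 cells with p53-responsive beta-lactamase reporter, 4000 cells/well, preincubated 5 h, then compound in DMSO (217-fold dilution) for 16 h at 37C. CCF4-AM substrate 2 h at room temperature; 460/530 nm emission ratio fitted upward versus DMSO.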
# [3] = molecular target: Cellular tumor antigen p53 (Homo sapiens) (UniProt P04637); test: TOX21_p53_BLA_p3_ratio: Tox21 HCT-116 p53 Agonism Beta-lactamase Assay, Ratio, Phase 3 (AID 2283596)
# Outline: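 HCT116 p53-bla cells (4000/well) given compound in DMSO (217-fold dilution) after 5 h, incubated 16 h at 37C. CCF4-AM substrate 2 h at room temperature; 460/530 nm emission ratio, gain fitted against DMSO.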
# [4] = TOX21_p53_BLA_p4_viability: Viability Assessment in the Tox21 HCT-116 p53 Agonism Beta-lactamase Assay, Phase 4 (AID 2283597);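 note: hits lower the luminescence signal meaning cytotoxicity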
# Outline: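 HCT-116 p53-bla cells, 4000/well, dosed after 5 h attachment and incubated 16 h at 37 °C, 5% CO2. Viability from CellTiter-Glo ATP luminescence after 30 min at room temperature, taken after the beta-lactamase read; loss of signal indicates cytotoxicity.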
# [5] = molecular target: Cellular tumor antigen p53 (Homo sapiens) (UniProt P04637); test: TOX21_p53_BLA_p5_ratio: Tox21 HCT-116 p53 Agonism Beta-lactamase Assay, Ratio, Phase 5 (AID 2283599)
# Outline: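 HCT-116 cells carrying a p53-inducible beta-lactamase reporter were seeded at 4000 cells/well and dosed after 5 h with compound in DMSO (217-fold dilution). After 16 h at 37C, CCF4-AM substrate was added for 2 h, and the 460/530 nm emission ratio was scored as gain-of-signal versus DMSO.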
# [6] = TOX21_p53_BLA_p5_viability: Viability Assessment in the Tox21 HCT-116 p53 Agonism Beta-lactamase Assay, Phase 5 (AID 2283600)
# Outline: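 HCT-116 p53 beta-lactamase reporter cells, 4000/well, were exposed to compound (pin transfer, 217-fold dilution) for 16 hours at 37C. Cellular ATP was read by CellTiter-Glo luminescence after 30 min at room temperature.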
# [7] = molecular target: Cellular tumor antigen p53 (Homo sapiens) (UniProt P04637); test: TOX21_p53_BLA_p4_ratio: Tox21 HCT-116 p53 Agonism Beta-lactamase Assay, Ratio, Phase 4 (AID 2283601)
# Outline: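 HCT116 cells carrying an inducible beta-lactamase reporter were plated at 4000 cells/well, rested 5 h, then exposed to compounds in DMSO (217-fold dilution) for 16 h at 37C. CCF4-AM substrate was loaded 2 h at room temperature; 460/530 nm emission ratio scored gain-of-signal versus DMSO.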
# [8] = CCTE_Shafer_MEA_dev_firing_rate_mean: CCTE's Neural Network Formation Assay for Mean Firing Rate, Shafer Lab (AID 2284031; active = hit-call score of the fitted dose curve at least 0.9, where 1 is the maximum; inactive = score below 0.9)
# Outline: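 Developing rat cortical networks on MEA plates undergo 12-day compound exposure. Firing frequency, averaged across active electrodes, is integrated as area under the curve over four recording days, referenced to DMSO.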
# [9] = CCTE_Shafer_MEA_dev_per_burst_spike_percent: CCTE's Neural Network Formation Assay for Percent of Spikes in a Burst, Shafer Lab (AID 2284032; active = hit-call score of the fitted dose curve at least 0.9, where 1 is the maximum; inactive = score below 0.9)
# Outline: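 Rat primary cortical neurons on 16-electrode MEA wells, dosed from plating day 0 for 12 days with renewal on DIV 5 and 9; spikes-in-bursts percentage averaged over bursting electrodes, collapsed as AUC across days 5, 7, 9, 12; loss direction versus DMSO.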
# [10] = CCTE_Shafer_MEA_dev_active_electrodes_number: CCTE's Neural Network Formation Assay for Number of Active Electrodes, Shafer Lab (AID 2284040)
# Outline: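 Rat cortical primary cultures, 1.5 x 10^5 cells/well, PEI-coated MEA, laminin drop. Continuous exposure DIV 0–12; full media/compound change DIV 5, 9. Readout: electrodes with mean firing ≥5 spikes/min; AUC across days; loss vs DMSO.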
# [11] = CCTE_Shafer_MEA_dev_bursting_electrodes_number: CCTE's Neural Network Formation Assay for Number of Bursting Electrodes, Shafer Lab (AID 2284043)
# Outline: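 Primary rat cortical neurons were cultured on PEI-coated 48-well MEA plates (16 electrodes/well) and exposed from plating through day 12, with compound renewed at feeds on DIV 5 and 9. Electrodes bursting ≥1 per 2 min were counted on DIV 5, 7, 9, 12; trapezoidal AUC taken.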
# [12] = CCTE_Shafer_MEA_dev_per_burst_interspike_interval: CCTE's Neural Network Formation Assay for Burst Interspike Interval, Shafer Lab (AID 2284044; active = hit-call score of the fitted dose curve at least 0.9, where 1 is the maximum; inactive = score below 0.9;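 note: mean spike spacing inside bursts as AUC over recordings on days 5 7 9 12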)
# Outline: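 Primary rat cortical neurons on 48-well MEA plates, exposed from day 0 through day 12, treatment renewed at DIV 5 and 9. Within-burst interspike interval recorded days 5, 7, 9, 12, well-averaged, summarised as AUC; negative fit versus DMSO.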
# [13] = CCTE_Shafer_MEA_dev_burst_duration_mean: CCTE's Neural Network Formation Assay for Mean Burst Duration, Shafer Lab (AID 2284045; active = hit-call score of the fitted dose curve at least 0.9, where 1 is the maximum; inactive = score below 0.9)
# Outline: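 Primary rat cortical neurons on PEI-coated 16-electrode MEA wells, exposed from plating through day 12 with compound renewed at DIV 5 and 9; spontaneous activity recorded days 5, 7, 9, 12. Well-mean burst duration collapsed as trapezoidal AUC, fitted for loss versus DMSO.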
# [14] = CCTE_Shafer_MEA_dev_interburst_interval_mean: CCTE's Neural Network Formation Assay for Mean Interburst Interval, Shafer Lab (AID 2284046; active = hit-call score of the fitted dose curve at least 0.9, where 1 is the maximum; inactive = score below 0.9;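 note: well-mean interburst interval of bursting electrodes as AUC over four recording days; curve fitted for decrease in interburst interval relative to DMSO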)
# Outline: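 Developing rat cortical networks on 48-well MEAs receive compound from the day of plating. Burst intervals from each active electrode are averaged per well, and AUC over the recording days is fitted in the negative direction against DMSO.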
# [15] = CCTE_Shafer_MEA_dev_network_spike_number: CCTE's Neural Network Formation Assay for Number of Network Spikes, Shafer Lab (AID 2284048; active = hit-call score of the fitted dose curve at least 0.9, where 1 is the maximum; inactive = score below 0.9;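 note: synchronized bursts across electrodes counted on days 5 7 9 12 and integrated as AUC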)
# Outline: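 Primary rat cortical neurons were seeded at 1.5 x 10^5 cells/well on PEI-coated 16-electrode MEA wells with laminin, exposed from plating day 0, compound renewed at DIV 5 and 9. Network spikes were recorded on days 5, 7, 9, 12 and summarized as trapezoidal AUC versus DMSO.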
# [16] = CCTE_Shafer_MEA_dev_network_spike_peak: CCTE's Neural Network Formation Assay for Mean Number of Electrodes in Network Spike, Shafer Lab (AID 2284049; active = hit-call score of the fitted dose curve at least 0.9, where 1 is the maximum; inactive = score below 0.9)
# Outline: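 Continuous 12-day exposure of rat cortical cultures, starting at plating, on MEA plates. Endpoint: electrodes participating in network-spike peaks, AUC across DIV 5–12, DMSO as negative control.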
# [17] = CCTE_Shafer_MEA_dev_spike_duration_mean: CCTE's Neural Network Formation Assay for Mean Spike Duration, Shafer Lab (AID 2284051; active = hit-call score of the fitted dose curve at least 0.9, where 1 is the maximum; inactive = score below 0.9;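 note: mean network spike duration pooled as area under curve over DIV 5 to 12 recordings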)
# Outline: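 Readout is the average length of network spikes, clustered firing across electrodes, summed over DIV 5, 7, 9 and 12 as area under the curve. Neurons from rat cortex developed networks on MEA plates under continuous 12-day exposure.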
# [18] = CCTE_Shafer_MEA_dev_network_spike_duration_std: CCTE's Neural Network Formation Assay for Standard Deviation of Network Spike Duration, Shafer Lab (AID 2284052; active = hit-call score of the fitted dose curve at least 0.9, where 1 is the maximum; inactive = score below 0.9;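 note: area under curve of spike duration SD across recording days 5 to 12; hits are decreases in network spike duration SD versus DMSO vehicle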)
# Outline: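 Read-out is the trapezoidal area-under-the-curve across recordings made on days 5, 7, 9 and 12, fitted in the negative direction against DMSO baseline. Neurons were primary rat cortical cells treated from day 0, with treatment renewed at each feed.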
# [19] = CCTE_Shafer_MEA_dev_per_network_spike_spike_number_mean: CCTE's Neural Network Formation Assay for Mean Number of Spikes in a Network Spike, Shafer Lab (AID 2284053; active = hit-call score of the fitted dose curve at least 0.9, where 1 is the maximum; inactive = score below 0.9)
# Outline: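 Continuous twelve-day exposure of developing rat cortical networks grown over 16 microelectrodes per well; spontaneous firing is captured at four time points, and the per-network-spike spike number is integrated over development by trapezoidal AUC.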
# [20] = CCTE_Shafer_MEA_dev_per_network_spike_spike_percent: CCTE's Neural Network Formation Assay for Percent of Spikes in a Network Spike, Shafer Lab (AID 2284054; active = hit-call score of the fitted dose curve at least 0.9, where 1 is the maximum; inactive = score below 0.9)
# Outline: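 Primary rat cortical neurons on 16-electrode MEA wells (PEI-coated, laminin at plating), exposed from day 0 with renewal at DIV 5 and 9; spikes within 0.05 s of network-spike peaks over total spikes, AUC across days 5, 7, 9, 12.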
# [21] = CCTE_Shafer_MEA_dev_LDH: CCTE's Lactate Dehydrogenase Assay for Cytotoxicity in the Neural Network Formation Assay, Shafer Lab (AID 2284068);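 note: exposure for twelve days from plating with re-dosing on DIV 5 and 9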
# Outline: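 Cytotoxicity companion to network-formation recordings: rat cortical neurons received compound over 12 days of development, re-dosed at DIV 5 and 9 feeds. Viability was inferred from LDH enzyme activity relative to DMSO.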
# [22] = CCTE_Shafer_MEA_dev_mutual_information_norm: CCTE's Neural Network Formation Assay for Mutual Information Normalization, Shafer Lab (AID 2284091; active = hit-call score of the fitted dose curve at least 0.9, where 1 is the maximum; inactive = score below 0.9)
# Outline: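 Rat cortical cultures, 48-well MEA, continuous exposure DIV 0–12 with full media/compound change DIV 5 and 9. Readout: inter-electrode mutual information, AxIS adaptive spike detection; AUC across DIV 5/7/9/12 recordings; DMSO baseline, negative fitting direction.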
# [23] = CCTE_Shafer_MEA_dev_correlation_coefficient_mean: CCTE's Neural Network Formation Assay for Mean Correlation Coefficient, Shafer Lab (AID 2284093; active = hit-call score of the fitted dose curve at least 0.9, where 1 is the maximum; inactive = score below 0.9)
# Outline: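 Read-out: well-mean correlation coefficient of spike trains between electrode pairs, collapsed over four recording days as trapezoidal area-under-the-curve. Developing rat cortical neuron networks grown on MEAs received test chemical continuously from plating.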
structure (smiles),measurement,setting,value
c1cc2ccc3ccc4ccc5cccc6c(c1)c2c3c4c56,outcome,[1],inactive
same,AC50,[2],1.94 µM (active)
same,outcome,[3],inactive
same,outcome,[4],inactive
same,AC50,[5],2.79 µM (active)
same,outcome,[6],inactive
same,outcome,[7],inactive
same,outcome,[8],inactive
same,outcome,[9],inactive
same,outcome,[10],inactive
same,outcome,[11],inactive
same,outcome,[12],inactive
same,outcome,[13],inactive
same,outcome,[14],inactive
same,outcome,[15],inactive
same,outcome,[16],inactive
same,outcome,[17],inactive
same,outcome,[18],inactive
same,outcome,[19],inactive
same,outcome,[20],inactive
same,outcome,[21],inactive
same,outcome,[22],inactive
same,outcome,[23],inactive
Nc1ccc(Oc2ccc(Cl)cc2)cc1,outcome,[1],inactive
same,outcome,[2],inactive
same,outcome,[3],inactive
same,outcome,[4],inactive
same,outcome,[5],inactive
same,outcome,[6],inactive
same,outcome,[7],inactive
CC(C)COC(=O)c1ccc(N)cc1,outcome,[1],inactive
same,outcome,[2],inactive
same,outcome,[3],inactive
same,outcome,[4],inactive
same,outcome,[5],inactive
same,outcome,[6],inactive
same,outcome,[7],inactive
CC1(O)CCC(C(C)(C)O)CC1 (stereo unspecified),outcome,[1],inactive
same,outcome,[2],inactive
same,outcome,[3],inactive
same,outcome,[4],inactive
same,outcome,[5],inactive
same,outcome,[6],inactive
same,outcome,[7],inactive
C=C1CC[C@H](O)C/C1=C/C=C1\CCC[C@]2(C)[C@@H]([C@H](C)CC[C@@H](O)C(C)(C)O)CC[C@@H]12,AC50,[1],20.1 µM (active)
same,AC50,[2],24.5 µM (active)
same,AC50,[3],26.9 µM (active)
same,AC50,[4],17.9 µM (active)
same,AC50,[5],22.5 µM (active)
same,AC50,[6],17.2 µM (active)
same,AC50,[7],21.1 µM (active)
NS(=O)(=O)c1cc2c(cc1Cl)NC=NS2(=O)=O,outcome,[1],inactive
same,outcome,[2],inactive
same,outcome,[3],inactive
same,outcome,[4],inactive
same,outcome,[5],inactive
same,outcome,[6],inactive
same,outcome,[7],inactive
CCc1ccc2c(c1)N(CC(C)CN(C)C)c1ccccc1S2 (stereo unspecified),AC50,[1],38.7 µM (active)
same,outcome,[2],inactive
same,outcome,[3],inactive
same,AC50,[4],36.2 µM (active)
same,outcome,[5],inactive
same,outcome,[6],inactive
same,outcome,[7],inactive
CN(C)CC/C=C1\c2ccccc2Sc2ccc(Cl)cc21,outcome,[1],inactive
same,AC50,[2],33.1 µM (active)
same,outcome,[3],inactive
same,AC50,[4],35.7 µM (active)
same,outcome,[5],inactive
same,outcome,[6],inactive
same,AC50,[7],21.9 µM (active)
CCCOC(=O)C(C)O (stereo unspecified),outcome,[1],inactive
same,outcome,[2],inactive
same,outcome,[3],inactive
same,outcome,[4],inactive
same,outcome,[5],inactive
same,outcome,[6],inactive
same,outcome,[7],inactive
NS(=O)(=O)c1cc2c(cc1Cl)NC(C1CC3C=CC1C3)NS2(=O)=O (stereo unspecified),outcome,[1],inactive
same,outcome,[2],inactive
same,outcome,[3],inactive
same,outcome,[4],inactive
same,outcome,[5],inactive
same,outcome,[6],inactive
same,outcome,[7],inactive
